Data reported in PubChem BioAssay AID1347419 (Sanford-Burnham Center for Chemical Genomics, 2020).
The whole screen tested about 99,000 compounds, of which about 820 (0.83%) were called active. This excerpt belongs to a sample that is enriched for actives. Unmarked numbers belong to inactive results.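 How the source made its calls: active means Z-score of -3 or lower, scaled per plate to the spread of control and sample wells; inactive means z-score above -3.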

target: Protein-tyrosine kinase 2-beta (Homo sapiens) (UniProt Q14289); assay: antagonists of Pyk2 self-association, primary screen, Q293 cells, FERM NanoBiT luminescence, HTS (AID 1347419); parameters: dose or concentration left out as unconfirmed; conditions: stronger effect = lower value;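 further: the deposit names both 25 µM and 10 µM; negative z-score means lost luminescence so less FERM oligomerization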
Sequence (Q14289 whole entry, looked up): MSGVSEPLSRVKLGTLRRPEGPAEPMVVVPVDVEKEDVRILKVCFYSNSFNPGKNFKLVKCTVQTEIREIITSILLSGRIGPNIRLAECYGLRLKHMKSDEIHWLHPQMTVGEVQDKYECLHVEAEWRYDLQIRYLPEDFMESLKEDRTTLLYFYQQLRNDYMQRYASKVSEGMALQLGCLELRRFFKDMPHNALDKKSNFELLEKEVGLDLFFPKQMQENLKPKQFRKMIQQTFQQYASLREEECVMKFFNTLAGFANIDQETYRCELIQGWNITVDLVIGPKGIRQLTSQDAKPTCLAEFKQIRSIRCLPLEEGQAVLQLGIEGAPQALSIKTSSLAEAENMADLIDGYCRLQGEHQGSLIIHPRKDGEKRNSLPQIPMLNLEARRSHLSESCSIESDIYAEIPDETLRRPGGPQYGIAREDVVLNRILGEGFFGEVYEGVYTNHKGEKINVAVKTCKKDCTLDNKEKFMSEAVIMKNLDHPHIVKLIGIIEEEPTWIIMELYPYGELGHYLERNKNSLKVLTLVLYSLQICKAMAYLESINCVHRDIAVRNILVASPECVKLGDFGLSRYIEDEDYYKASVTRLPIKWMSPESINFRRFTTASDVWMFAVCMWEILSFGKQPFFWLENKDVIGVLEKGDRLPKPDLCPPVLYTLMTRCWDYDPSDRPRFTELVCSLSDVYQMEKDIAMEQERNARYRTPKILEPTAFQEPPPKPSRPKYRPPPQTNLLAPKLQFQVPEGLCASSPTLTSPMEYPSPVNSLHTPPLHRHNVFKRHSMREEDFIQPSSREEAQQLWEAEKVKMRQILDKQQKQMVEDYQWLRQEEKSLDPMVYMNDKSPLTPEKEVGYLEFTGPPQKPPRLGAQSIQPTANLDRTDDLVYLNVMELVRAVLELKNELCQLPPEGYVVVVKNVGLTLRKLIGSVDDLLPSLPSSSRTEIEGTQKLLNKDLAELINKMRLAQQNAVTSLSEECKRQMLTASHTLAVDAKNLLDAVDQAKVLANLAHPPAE

Row | Structure (SMILES) | z-score
1 | CCN(CC)CC(=O)c1c[nH]c2ccc(OC)cc12 | -0.09
2 | COc1ccc(C(=O)NNS(=O)(=O)c2ccc(C)cc2)cc1 | -0.21
3 | COC(=O)c1cn(CC(=O)NCc2cccs2)c2ccccc12 | -0.4
4 | CCOc1ccc(NC(=O)c2ccccc2NS(C)(=O)=O)cc1 | -0.27
5 | COc1ccc(-c2ccc(Nc3ccc(S(=O)(=O)N4CCCC4)cc3)nn2)cc1OC | -3.54 (active)
6 | Cc1ccc(C(=O)N2CC(=O)Nc3ccccc32)o1 | -0.11
7 | COc1ccc2[nH]cc(/C=C(/C#N)S(=O)(=O)c3ccccc3)c2c1 | -3.31 (active)
8 | CC(=O)Oc1c(C(=O)c2nnc(C)o2)c(=O)n(Cc2ccccc2)c2ccccc12 | 0.7
9 | CC(CNc1ccc([N+](=O)[O-])c2cccnc12)Nc1c([N+](=O)[O-])cc(C(F)(F)F)cc1[N+](=O)[O-] (stereo not given) | -1.13
10 | CCCC(C)C(=O)OCC(=O)Nc1c(Br)cc(C)cc1Br (stereo not given) | 1.59
11 | COCCn1nnnc1C(c1ccccc1Cl)N1CCN(c2ccccc2OC)CC1 (stereo not given) | 0.11
12 | Fc1ccccc1C(c1nnnn1Cc1ccc2c(c1)OCO2)N1CCN(Cc2ccccc2)CC1 (stereo not given) | -3.73 (active)
13 | O=C(CSC(=S)N1CCOCC1)c1ccccc1 | 0.14
14 | CN1CCN(c2ccc(NC(=O)COc3ccc(Cl)cc3Cl)cc2)CC1 | -0.4
15 | CC(=O)c1c(O)cc2n(c1=O)-c1ccc(Cl)cc1C2(C)C | -0.76
16 | COC(=O)c1ccc(C(=O)Nc2cc(Cl)ccc2Cl)cc1NC(=O)c1ccccc1C | 0.09
17 | CNC(=O)c1ccsc1NC(=O)c1ccc(S(=O)(=O)N2CCOCC2)cc1 | -1
18 | O=C(Nc1ccccc1)c1ccc2c(c1)OCO2 | 1.34
19 | N#CC(C(N)=O)=C1CCC2(CC1)OCCCCO2 | 0.83
20 | Cc1cccc(Nc2ccccc2C(=O)NCc2ccco2)c1C | -0.62

Row | Structure (SMILES) | z-score
21 | Brc1ccc(-c2nnc(-c3ccccc3)o2)o1 | -0.77
22 | CCN1CCCC1CNc1ncnc2c1[nH]c1ccc(F)cc12 (stereo not given) | 1.26
23 | Cc1cccc(N2CCN(C(c3ccc(N(C)C)cc3)c3nnnn3C(C)(C)C)CC2)c1C (stereo not given) | 0.72
24 | Cc1[nH]c(=O)c(C(=O)/C=C/c2ccccc2)c2c1CCCC2 | -3.31 (active)
25 | CCOc1cccc(-c2nn3c(-c4ccccn4)nnc3s2)c1 | -1.53
26 | COc1cc(OC)nc(N/N=C(\c2ccccc2)c2ccncc2)n1 | 2.22
27 | CCOC(=O)c1cc2cc(-c3c(C(=O)OCC)oc4cc(O)cc(O)c4c3=O)ccc2o1 | -3.6 (active)
28 | COc1ccc(-c2cc(C3CCN(c4ncccc4[N+](=O)[O-])CC3)[nH]n2)cc1 | -3.98 (active)
29 | C=CCOC(=O)C1=C(C)NC(SCC(=O)OCC)=C(C#N)C1c1ccc(C)cc1 (stereo not given) | -1.05
30 | CCc1ccc(Oc2coc3cc(OC(=O)c4cc5ccccc5oc4=O)ccc3c2=O)cc1 | -2.06
31 | Cc1ccc(NC(=O)Cn2cccc2C2=NC(c3ccccc3)CO2)c(C)c1 (stereo not given) | -0.85
32 | c1ccc(-c2cc(-c3nnc4sc(-c5ccccn5)nn34)[nH]n2)cc1 | -3.26 (active)
33 | CCCN1C(=O)C(Cc2nc3ccccc3c(=O)n2-c2ccccc2)c2cc(C)ccc21 (stereo not given) | 0.19
34 | N#C/C(=C\c1ccc(N2CCOCC2)o1)C(=O)N1CCOCC1 | 0.12
35 | CCOc1ccc(NC(=O)CSc2nc3ccccc3c(=O)n2Cc2cccs2)cc1 | 0.79
36 | CCOC(=O)CC(=O)CSc1nc(-c2ccccc2)cc(-c2ccc(Cl)cc2)c1C#N | -0.86
37 | COc1ccc(OC)c(-n2cc3c(=O)n(C)c(=O)n(C)c3c2)c1 | -0.75
38 | Cc1ccccc1-c1nnc(SCC(=O)NCc2ccc3c(c2)OCO3)n1C | 0.49
39 | Cc1ccc(NC(=O)NC(=O)CSc2nnc(-c3ccc(OC(F)F)cc3)n2N)c(C)c1 | -0.1
40 | CCNC(=S)N1CCN(c2ncccn2)CC1 | 0.25

Row | Structure (SMILES) | z-score
41 | O=C(COC(=O)c1ccccc1SCC(=O)NC1CCCCC1)NC1CCCCC1 | 1.77
42 | C=CCNC(=O)c1ccccc1NC(=O)c1ccc(Cl)c(S(=O)(=O)Nc2cccc(C)c2C)c1 | -3.05 (active)
43 | CCOc1ccc(Br)cc1S(=O)(=O)Nc1cccc(S(=O)(=O)N(CC)CC)c1 | 1.18
44 | CCOC(=O)C1=C(C)NC(C)=C(C(=O)OCC)C1c1ccccn1 | 1.06
45 | OC(COCc1ccco1)CN1CCN(c2ccccc2)CC1 (stereo not given) | 1
46 | N#Cc1c(N)nc2c3c(sc(=N)c2c1N)NC(=O)CC3c1ccccc1Cl (stereo not given) | -3.47 (active)
47 | COc1ccc(N2C(=O)CNC2=S)cc1 | 0.4
48 | CC(=O)CCC(=O)c1ccc2ccccc2c1 | 1.48
49 | O=C(Nc1ccccc1)c1cc2ccccc2[nH]1 | 0.86
50 | COc1ccc(S(=O)(=O)Nc2ccc(S(=O)(=O)N3CCCCC3)cc2)cc1OC | -1.09
51 | Cc1ccc2c(CC(=O)NCc3cccs3)coc2c1 | -0.4
52 | Cc1ccc(OC(=O)c2cc3ccccc3o2)cc1 | 0.88
53 | COc1cccc2c1CCC(NC(C)=O)C2=O (stereo not given) | 0.78
54 | CC(=O)Nc1ccc(SCC(=O)Nc2ccccc2Oc2ccccc2)cc1 | -1.74
55 | Nc1nc(SCc2ccc([N+](=O)[O-])cc2)c2ncn(C3OC(CO)C(O)C3O)c2n1 (stereo not given) | 1.34
56 | O=C(Cn1cc(C(=O)c2cccs2)c2ccccc21)NCc1cccs1 | -3.3 (active)
57 | COc1cc(C(=O)Nc2oc(-c3ccccc3)c(-c3ccccc3)c2C#N)cc(OC)c1OC | -3.42 (active)
58 | COC(=O)c1ccccc1NC(=O)c1ccccc1NS(C)(=O)=O | 0.05
59 | COC(=O)c1c(NC(=O)CN2CCN(S(=O)(=O)c3ccccc3[N+](=O)[O-])CC2)sc2c1CCC(C)C2 (stereo not given) | 0.28
60 | COC(=O)c1ccccc1NC(=O)CSc1nnnn1C | 0.19
